In PubChem BioAssay AID504845 (National Center for Advancing Translational Sciences (NCATS), 2011):
Among all 390,000 compounds or so, about 150 (0.038%) were called active. Inconclusive results (about 3%) are left out. The call rests on the fitted dose curve; in most records, active means well fitted inhibition curve with a large enough effect; inconclusive means small, poorly fitted or top-dose-only effect; inactive means no such curve, though single readings can be large or run the other way. Shown is part of a subset that was picked to be rich in actives.

Biological target: Regulator of G-protein signaling 4 (Homo sapiens) (UniProt P49798)
Experiment: Inhibitors of Regulator of G Protein Signaling (RGS) 4: qHTS; further: nearly all actives have a fitted effect of over 75% in size
Details: Transcreener GDP fluorescence polarization, RGS4-accelerated GTP hydrolysis; series mostly up to 114 µM; activity change, negative = inhibition: at the top concentration
Summary of the method: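 MLSMR compounds (23 nl, pin-transferred) preincubated 10 min at room temperature with a 500nM (2x) first reagent, then RGS4 at 900nM (2x) plus Transcreener GDP mix added; fluorescence polarization (620/688 nm) read before and after 90 min at 30 °C.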
On the % scale 0 is the no-effect control and ±100 the full control effect.

Chain of Regulator of G-protein signaling 4 (Homo sapiens) (P49798 whole entry, looked up): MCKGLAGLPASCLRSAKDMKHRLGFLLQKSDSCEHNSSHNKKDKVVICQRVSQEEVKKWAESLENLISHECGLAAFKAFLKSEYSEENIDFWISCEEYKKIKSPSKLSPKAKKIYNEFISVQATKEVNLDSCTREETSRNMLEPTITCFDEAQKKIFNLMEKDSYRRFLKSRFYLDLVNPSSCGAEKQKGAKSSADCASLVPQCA

Activity change, negative = inhibition, inactive:
Cc1nn(C(C)C(=O)Nc2ccc(C(C)C)cc2)c(=O)c2c1sc1ccccc12 (configuration not stated) -6.31%
C/C=C1\C2C=C(C)CC1(N)c1ccc(=O)[nH]c1C2 (configuration not stated) 320% [at 56.9 µM]
Cc1cccc(-c2cc(=O)c3cc(C)ccc3o2)c1 -644% [at 56.9 µM, above what the read-out allows, likely interference]
CCc1cc2c(cc3c(=O)n(CC(=O)N4CCN(c5cc(Cl)ccc5C)CC4)nc(CC)n32)s1 10.4%
Cc1ccc(F)cc1S(=O)(=O)N1CCC(c2nc3ccccc3s2)CC1 -18.9%
CN(C)c1cc2c(Nc3ccc4c(cnn4Cc4ccccc4)c3)ncnc2cn1 -0.133% [at 56.9 µM]
COc1ccc(Cl)cc1NC(=O)C(C)Sc1nc2c(c(=O)[nH]1)CCCC2 (configuration not stated) 30.7%
OCCNc1ncnc2oc(-c3ccco3)c(-c3ccco3)c12 -28.3%
Cc1ccc(Cn2c(C)c3cnn(CC(=O)NCc4ccccc4)c(=O)c3c2C)cc1 -1.73%
COc1ccccc1-c1nnc(SCC(N)=O)o1 11.9%
COc1cccc(CNC(=O)c2ccc3c(c2)N(Cc2ccc(C(F)(F)F)cc2)C(=O)c2ccccc2S3)c1OC 20.4%
COc1ccc(OC)c(NC(=O)CSC2=Nc3ccccc3C3=NC(CC(=O)NCCc4ccccc4)C(=O)N23)c1 (configuration not stated) 16.3%
Cc1cc(OC(C)C(=O)Nc2sc3c(c2C(N)=O)CCCC3)ccc1Cl (configuration not stated) -10.8%
O=C1C[C@@H](c2ccc3ccccc3c2)N1S(=O)(=O)c1ccccc1[N+](=O)[O-] 3.68%
COc1ccc(CN(Cc2ccccc2)C(=O)c2ccc(O)cc2)cc1COc1ccc(NC(C)=O)cc1 17.2%
CC(N)(C(=O)O)c1ccc(-c2nn[nH]n2)cc1 (configuration not stated) 10% [at 56.9 µM]
Cc1cc2oc(C(=O)N(Cc3ccc(Cl)cc3)Cc3ccco3)c(C)c2cc1Cl 30%
CCOc1ccc(NC(=O)CSc2nnc3c(n2)[nH]c2ccc(S(=O)(=O)N4CCOCC4)cc23)cc1 0.0899%
CCC(=O)N1CCc2cc(Br)cc(S(=O)(=O)CCC(=O)NCCc3ccc(OC)c(OC)c3)c21 -31.3%
O=C(c1ccc2c(c1)N(Cc1ccccc1)C(=O)c1ccccc1S2(=O)=O)N1CCC(Cc2ccccc2)CC1 8.32%
C=C1CCN(C(CC(C)C)C(=O)NCc2cc(OC)c(OC)c(OC)c2)S(=O)(=O)c2ccccc21 (configuration not stated) -6.11%
Cn1c(=O)c2c(n3c4ccccc4nc13)NC(=O)CC2c1cccc(Cl)c1 (configuration not stated) -17.3%
O=C(CSCc1cnn(-c2ccccc2)c1-n1cccc1)NCc1ccccc1Br -25%
CC(C)NC[C@H](O)c1ccc2ccccc2c1 -510% [at 56.9 µM, above what the read-out allows, likely interference]
COc1ccc2c(C)c(CCC(=O)NCc3ccc(OC)c(OC)c3)c(=O)oc2c1 -14.1%
O=C(NCCc1ccccc1)c1ccc2c(c1)N(Cc1ccc(F)cc1)C(=O)c1ccccc1S2(=O)=O -0.894%
O=C(O)c1ccc2c(c1)N(Cc1ccc(F)cc1)C(=O)c1ccccc1S2=O (configuration not stated) 11.3%
CC(C)Sc1oc(-c2cccs2)nc1S(=O)(=O)c1ccc(Cl)cc1 -16.4%
O=C(Nc1ccc2c(c1)OCO2)c1cc(-c2cccc(Cl)c2)on1 5%
Cc1cccc(CCNC(=O)c2ccc3c(c2)nc2n3CCC(C)C2)c1 (configuration not stated) -14.1%
CCOc1ccc(S(=O)(=O)c2cn(Cc3ccccc3)c3ccc(OCC)cc3c2=O)cc1 1.09%
Cc1oc2ccc(O)c(CN3CCC(C)CC3)c2c1C(=O)Nc1ccccc1 15.4%
COc1cc(OC)c2c(C)cc(=O)oc2c1C(CCN1CCCCC1)c1ccc(N(C)C)cc1 (configuration not stated) 0.18%
Cc1csc(-c2nc3ccccc3n2C)n1 -622% [at 56.9 µM, above what the read-out allows, likely interference]
CC(C)S(=O)(=O)c1oc(-c2ccc(F)cc2)nc1S(=O)(=O)c1ccc(F)cc1 -17.3%
O=S(=O)(Nc1cccc2cccnc12)c1cccc2cccnc12 9.93%
COc1ccc(OC)c(-n2nnc3c(sc4nc(C)c(Br)c(C)c43)c2=O)c1 15.3%
COc1cccc(CN2CCc3nc(SCC(=O)Nc4ccccc4)[nH]c(=O)c3C2)c1 33.7%
COc1ccccc1CNC(=O)Cn1nc(C)c2nn(-c3ccc(Cl)cc3)c(C)c2c1=O 18.3%
Cc1ccc(-c2cn3c(n2)sc2cc(C(=O)NCCCc4ccccc4)ccc23)cc1 17.8%
S=C(Nc1ccc(Cl)cc1Cl)N1CCCC1 17.2%
CCCN1CCC(=O)N(C(CSc2ccc(OC)cc2)Cc2ccccc2)CC1 (configuration not stated) -16.1%
O=C(Nc1ccccc1)N[C@H]1C[C@H](C(=O)O)Nc2cc(Cl)cc(Cl)c21 -585% [at 56.9 µM, above what the read-out allows, likely interference]
COc1ccc(Cc2nc3ccc(C(=O)NCc4ccccc4C)cc3o2)cc1 1.01%
Cc1ccc2ccc3c(c2n1)NS(=O)(=O)c1ccccc1-3 -16.3%
Cc1ccc(C)c(N2CCN(C(=O)Cn3nc(C)c4sc5ccccc5c4c3=O)CC2)c1 -5.5%
CCOC(=O)c1ccc(NC(=O)Cn2c(=O)n(-c3ccc(C)cc3)c(=O)c3c2cnn3C)cc1 2.84%
COc1ccc(-c2cccc(NS(=O)(=O)c3cc(C)c(OC)c(C)c3C)c2)nn1 -39.8%
CCOc1ccccc1NC(=O)Cn1c(=O)n(-c2cccc(C)c2)c(=O)c2c1c1cc(OC)ccc1n2C 6.5%
O=S(=O)(c1ccc2nc(N3CCN(c4cccc(Cl)c4)CC3)ccc2c1)N1CCCCC1 -18.5%
O=C(c1cccc(Br)c1)N1CCN(Cc2cc(=O)n3nc(-c4ccccc4)sc3n2)CC1 3.64%
O=C(Cn1nc(Cc2cccnc2)c2ccccc2c1=O)N1CCN(c2ccccc2F)CC1 15%
COc1ccc(-c2c(C)c3ccc(O)c(CN4CCCC4)c3oc2=O)cc1OC -3.02%
COC(=O)CCc1ccccc1S(=O)(=O)N(CCC(=O)OC)Cc1ccccc1 -18.2%
Cc1ccc(-n2c3nc(=O)[nH]c(=O)c-3cc3c(Cl)cccc32)cc1 -2.68%
CCOC(=O)c1[nH]c(C)c(CCC(=O)NCc2ccccc2C)c1C 19.7%
COC(=O)c1ccc(C2C(C(=O)Nc3ccccc3)=C(C)Nc3nc4ccccc4n32)cc1 (configuration not stated) 12.3%
Cc1cccc(-n2c(SCC(N)=O)nc3c(oc4ccccc43)c2=O)c1 -0.746%
Cc1nc(SCC(=O)N2CCN(c3ccccc3)CC2)[nH]c(=O)c1C 19.3%
CCOc1ccc(Nc2c(S(=O)(=O)c3ccccc3)cnc3ccccc23)cc1 21.6%
Cc1cccc(NC(=O)CN(c2ccc(C(C)C)cc2)S(=O)(=O)c2c(C)nn(C)c2C)c1C 5.91%
Nc1ncnc2c1ncn2C1CC(O)C(CO)O1 (configuration not stated) -180% [at 56.9 µM]
